Screening results (PubChem BioAssay)
USP28 inh = human USP28 deubiquitinase inhibition | purified USP28, Ub-rhodamine cleavage fluorescence, 30 min | inhibition, % at 25 µM | 3% of 47,000 active | AID 1645857
Target sequence (Q96RU2 whole entry, looked up): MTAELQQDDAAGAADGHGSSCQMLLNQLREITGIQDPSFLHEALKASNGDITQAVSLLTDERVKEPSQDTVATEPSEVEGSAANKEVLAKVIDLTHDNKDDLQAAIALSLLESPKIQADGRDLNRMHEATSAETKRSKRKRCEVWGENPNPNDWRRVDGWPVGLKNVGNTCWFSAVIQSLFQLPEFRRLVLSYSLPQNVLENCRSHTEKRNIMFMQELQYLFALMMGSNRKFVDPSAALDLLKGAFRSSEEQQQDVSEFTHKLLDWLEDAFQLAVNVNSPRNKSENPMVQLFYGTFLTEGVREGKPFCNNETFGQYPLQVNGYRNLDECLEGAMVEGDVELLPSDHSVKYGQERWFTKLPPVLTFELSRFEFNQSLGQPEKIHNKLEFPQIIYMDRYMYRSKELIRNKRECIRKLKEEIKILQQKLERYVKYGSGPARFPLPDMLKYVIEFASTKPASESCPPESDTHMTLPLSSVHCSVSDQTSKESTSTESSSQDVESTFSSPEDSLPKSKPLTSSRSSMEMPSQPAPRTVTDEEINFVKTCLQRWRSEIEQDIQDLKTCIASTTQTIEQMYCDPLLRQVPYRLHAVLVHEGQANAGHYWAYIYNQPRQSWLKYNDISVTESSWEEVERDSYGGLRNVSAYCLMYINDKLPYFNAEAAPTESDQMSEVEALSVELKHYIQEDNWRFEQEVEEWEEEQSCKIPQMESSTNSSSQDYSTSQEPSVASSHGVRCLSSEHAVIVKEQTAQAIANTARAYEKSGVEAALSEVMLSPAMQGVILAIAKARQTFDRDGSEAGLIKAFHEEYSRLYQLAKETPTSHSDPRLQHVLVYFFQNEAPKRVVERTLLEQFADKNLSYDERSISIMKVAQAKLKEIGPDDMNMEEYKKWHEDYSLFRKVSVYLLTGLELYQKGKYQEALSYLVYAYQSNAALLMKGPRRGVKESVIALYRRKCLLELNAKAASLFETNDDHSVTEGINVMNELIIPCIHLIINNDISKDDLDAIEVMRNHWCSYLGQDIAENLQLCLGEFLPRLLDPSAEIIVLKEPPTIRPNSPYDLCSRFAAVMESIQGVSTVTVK
USP30 block = inhibitors of human USP30 deubiquitinase. Q70CQ3. purified USP30, Ub-rhodamine cleavage fluorescence. inhibition, % at 25 µM. 5.3% of 47,000 active
USP8 inh = human USP8 deubiquitinase inhibition; P40818; purified USP8, Ub-rhodamine cleavage fluorescence, 30 min; inhibition, % at 20 µM; 4.2% of 47,000 active; AID 1645853
USP10 inh = human USP10 deubiquitinase inhibition. AID 1645856. 1.1% of 47,000 active. inhibition, % at 20 µM. purified USP10, Ub-rhodamine fluorescence, 60 min. Q14694
USP17 block = blocks human USP17 ubiquitin-rhodamine cleavage | A8MUK1 | purified USP17, Ub-rhodamine cleavage fluorescence, 3 h | inhibition, % at 50 µM | 6.5% of 47,000 active
An asterisk follows results filed as active; i = inactive; . = no result given. Shown are actives, neighbours in structure and some others; about 14% of the full set was active somewhere. No stated cut-off is given here; in the data, active means inhibition above about 30%; inactive means the rest.

SMILES | USP28 inh | USP30 block | USP8 inh | USP10 inh | USP17 block
CC1SCC(=O)N(CC(=O)Nc2ccc([N+](=O)[O-])cc2)C1=O (centres undefined) | -10.0 | -19.0 | -122.4 | 0.3 | -28.0
COc1ccc(NS(=O)(=O)c2ccc(/C=C\c3onc(C)c3NC(C)=O)cc2)cc1 | . | . | 0.7 | 0.9 | 5.4
Cc1ccc(F)cc1NC(=O)c1ccccc1Oc1ccccc1 | 6.0 | -4.6 | 6.9 | 8.1 | 0.1
CCOC(=O)c1ccc2nc(NC(=O)Cc3cccc4ccccc34)sc2c1 | 9.1 | 36.3* | 16.1 | 7.6 | 11.5
O=C(NCc1cccnc1)C1CCN(S(=O)(=O)c2ccc3c(c2)CCCC3)CC1 | 11.4 | 34.3* | 9.2 | 7.1 | 7.1
COc1ccc(C(=O)Nc2cccc(-c3csc(C)n3)c2)cc1OC | 46.1* | -7.3 | -10.3 | -0.8 | -9.7
CC(CCc1ccccc1)NC(=O)[C@H](C(C)C)N1C(=O)N2CCc3c([nH]c4ccccc34)[C@@]2(C)C1=O (some centres undefined) | 23.3 | 17.6 | 5.5 | 0.3 | 14.9
O=C(Nc1ccc(OCC(=O)N2CCOCC2)cc1)c1ccc2c(c1)OCO2 | 36.8* | 24.2 | -1.8 | 0.0 | 15.2
COc1cc(C(=O)Nc2ccc3nccnc3c2)cc(OC)c1OC | 33.6* | -32.8 | 3.0 | 3.0 | 18.1
CC1CCN(C(=O)Nc2ccc3ccccc3c2)Cc2nc3ccccc3n21 (centres undefined) | 7.2 | 33.2* | -125.8 | 4.8 | 28.0
CC(=O)NC(Cc1ccccc1F)C(=O)NC1CCN(C(=O)C2CCCCC2)CC1 (centres undefined) | 6.5 | 4.8 | 8.0 | -0.5 | 4.5
CC(=O)Nc1ccc(NC(=O)c2sccc2Oc2ccc([N+](=O)[O-])cc2)cc1 | 0.0 | 12.4 | -37.3 | -0.8 | 0.6
CCN(c1ccc(NC(=O)CSc2nccc(=O)[nH]2)cc1)C(C)C | -3.0 | -11.9 | 58.8* | 2.6 | 12.5
O=C(NC1CCCCC1)c1nc(-c2ccccc2)no1 | . | . | 0.0 | 3.1 | -5.5
O=C(Nc1c(C(=O)Nc2ccc3c(c2)OCO3)oc2ccccc12)c1cc2ccccc2o1 | -5.6 | -24.7 | 78.8* | 5.6 | 0.0
Cc1c(CC(=O)N2CCN(c3ncccn3)CC2)c(=O)oc2cc(O)ccc12 | -3.5 | -8.7 | 3.7 | 4.2 | 62.6*
Cn1ccc2c(cc(C(=O)NCCC3=CCCCC3)n2C)c1=O | 55.3* | 14.2 | -4.1 | -1.3 | 3.4
COCCNC(=O)C1CCN(S(=O)(=O)c2ccc3c(c2)CCCC3)CC1 | -9.2 | -1.7 | -9.3 | -0.3 | -14.3
O=C1NC2(CCN(S(=O)(=O)c3ccc(F)cc3F)CC2)Nc2ccccc21 | 12.3 | 22.1 | 8.4 | -2.2 | -0.1
CSc1nc2ncc3c(=O)n(CCN4CCOCC4)ccc3n2n1 | 7.6 | 1.9 | 6.9 | -2.1 | 3.5
CCc1[nH]nc(C(=O)N2[C@@H](CN)C[C@@]3(C)[C@H](O)CCCC[C@@H]23)c1C | -14.8 | -60.5 | -8.1 | -7.3 | -30.9
Cc1cccc(N2CCN(c3cccc(C)c3)C2)c1 | 0.0 | 4.3 | 0.9 | 3.9 | -1.7
COc1cc(F)ccc1S(=O)(=O)NCc1ccccc1 | -6.0 | -0.3 | 0.6 | 2.6 | -6.5
Cn1c(=O)c2c(nc(CN3CCN(Cc4ccccc4)CC3)n2CCN2CCOCC2)n(C)c1=O | -3.6 | -0.4 | -6.1 | 1.0 | -2.1
O=C(C1CCOCC1)N1Cc2cc(Cl)ccc2OC2(CCOCC2)C1 | -10.2 | -12.0 | -0.1 | -1.9 | -0.1
SMILES | USP28 inh | USP30 block | USP8 inh | USP10 inh | USP17 block
O=C(Nc1ccc(Cl)cn1)c1nn(C2CCS(=O)(=O)C2)c2c1CCCC2 (centres undefined) | -19.2 | -72.6 | 8.4 | -1.4 | 38.2*
O=C(c1cc(Cl)ccc1Cl)N1CCN(c2ccc3nnc(-c4ccco4)n3n2)CC1 | 2.1 | 10.1 | 49.1* | -2.0 | 61.3*
O=C(Cc1ccccc1)N1CCN(c2nc3ccc(Cl)cc3s2)CC1 | 8.8 | 33.0* | 16.2 | 8.2 | 16.7
COc1ncccc1CN1CC[C@H]2[C@H]1CCN2C(=O)c1cnn(C)c1 | 9.3 | 27.1 | -80.0 | 0.6 | -8.6
O=C(Nc1ccc(N2CCN(Cc3ccccc3)C2=O)nc1)C1CCC1 | 4.8 | 16.7 | 19.2 | 3.2 | 9.4
CC(C)(C)OC(=O)N1CCC[C@H]1C(=O)N1CCC(C(=O)N[C@@H](CC(N)=O)C(=O)O)(c2ccccc2)CC1 | 10.6 | 32.4* | 17.5 | 0.2 | 12.4
COC(=O)c1ccccc1NC(=O)c1cc2ccccc2c(=O)s1 | -3.5 | -3.4 | 0.3 | -0.1 | -0.1
c1ccc(Cn2c(CNc3cccc4ccccc34)nc3ccccc32)cc1 | -5.8 | -102.4 | 57.9* | 3.4 | -107.3
Cn1nccc1C(=O)N1CCC2(CC1)Nc1cccnc1-n1cccc12 | 5.0 | -11.4 | -5.2 | 0.0 | 2.1
COc1ccc(OC)c(NC(=O)C2=C(C)Nc3ncnn3C2c2ccccn2)c1 (centres undefined) | 0.6 | 4.4 | 5.3 | 2.0 | 7.3
COc1cccc(C(=O)Cn2c(=O)n(CCCC(=O)NCc3ccco3)c(=O)c3ccc(Cl)cc32)c1 | 0.3 | 18.9 | 10.2 | 24.4 | 18.0
Cc1ccc(C)c(N(C(C)C(=O)NCc2ccncc2)S(C)(=O)=O)c1 (centres undefined) | 17.0 | 35.1* | 18.2 | 3.0 | 35.3*
CC(C)CC1Nc2ccc(C(=O)NCCCN3CCCC3)cc2NC1=O (centres undefined) | 0.0 | 4.9 | 84.5* | 1.7 | 38.3*
CN(C(=O)Nc1ccccc1F)c1nc2c(s1)CN(Cc1ccccc1)C2=O | -31.6 | -89.7 | 13.1 | -0.5 | -30.8
Cc1cc2nc(/C=C/c3ccccc3)n(Cc3cccc(F)c3)c2cc1C | 50.9* | 0.0 | -17.7 | 6.5 | -5.7
Cc1nc2ccccn2c1CC(=O)Nc1cccc(C2CCc3nncn3C2)c1 (centres undefined) | 11.3 | 12.3 | 35.9* | 0.1 | 0.0
CCc1ccc(N2CC(c3nnc(NC(=O)Cc4ccc(C)cc4)s3)CC2=O)cc1 (centres undefined) | 16.7 | 32.7* | -70.1 | 10.8 | 49.6*
COc1cc2nc(NCCCN3CCCC3=O)n3nc(-c4cccnc4)nc3c2cc1OC | 16.2 | 20.2 | 17.5 | 0.9 | 17.0
COc1ccc(OC)c(NC(=O)c2sccc2Oc2ccc(F)cc2[N+](=O)[O-])c1 | 10.3 | 30.2* | 1.1 | 1.3 | 9.5
O=C(O)Cc1ccc(O)c(Cl)c1 | -14.6 | 5.2 | 2.8 | 4.2 | -16.8
O=C(Nc1ccccc1C(F)(F)F)/C(=C\c1ccccc1)c1ccccc1 | -10.0 | -3.3 | 4.4 | 3.6 | -5.4
O=C(CC(c1cccc(F)c1)n1cccc1)Nc1ccc2c(c1)OCCO2 (centres undefined) | 1.0 | 0.9 | -37.5 | 10.6 | 1.8
Cc1cc2nccc(C3CCN(C(=O)COc4cccnc4)CC3)n2n1 | -26.8 | -269.9 | 49.4* | -11.7 | 8.4
Fc1ccc(OCCn2c(COc3ccccc3)nc3ccccc32)cc1 | 26.9 | 15.7 | 4.6 | 16.6 | 23.0
CCN1CCN(C(=O)c2nn(-c3ccccc3)c3c(=O)n(C)cnc23)CC1 | 1.2 | -19.6 | 2.5 | -9.0 | -1.5
CC1CCCN(C(=O)c2cc3c(=O)n4ccccc4nc3n2Cc2ccccc2)C1 (centres undefined) | 8.3 | 16.2 | 5.7 | -0.1 | 7.1
